From PubChem BioAssay come the findings set out here.

For part of these data: Measured potencies and affinities stand elsewhere. Active and inactive are the calls of the source.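 The calls were made as follows, unless noted: active = fitted half-maximal concentration within 10 nM to 100 µM, steepness 0.5 to 2, significant signal drop, low assay interference; inactive = the rest.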

Assay [1] concerns the target Cell division control protein 42 homolog (Homo sapiens) (UniProt P60953). The experiment in a line: inhibition of fluorescent GTP binding to constitutively active Cdc42 – biochemical, multiplex bead flow cytometry, Bodipy-FL-GTP, dose response (AID 1333;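 active = fitted half-maximal concentration within the tested dose range, moderate curve steepness, a statistically real signal drop, and little compound fluorescence or tag-binding interference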). For orientation: Flow cytometry measures light scatter and fluorescence of single cells or particles in a stream.
Assay [2] has the same target. As to the kind of experiment: inhibition of fluorescent GTP binding to wildtype Cdc42 – biochemical, multiplex bead flow cytometry, Bodipy-FL-GTP, dose response (AID 1334;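 active = fitted half-maximal concentration within the tested range, moderate curve steepness, significant signal drop, and little compound fluorescence or bead-linkage interference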). Particulars: bead-based flow cytometry, Bodipy-FL-GTP binding to GST-Cdc42; at 100 µM (top of the series) unless noted.
Assay [3] deals with GTPase HRas (Homo sapiens) (UniProt P01112). The experiment in a line: Ras wt fluorescent GTP loading blockade – biochemical, wildtype, multiplex bead flow cytometry, dose response (AID 1335). The note with it: bead-based flow cytometry, Bodipy-GTP binding to GST-Ras; at 100 µM (top of the series) unless noted.
GTPase HRas (Homo sapiens), sequence (P01112 whole entry, looked up): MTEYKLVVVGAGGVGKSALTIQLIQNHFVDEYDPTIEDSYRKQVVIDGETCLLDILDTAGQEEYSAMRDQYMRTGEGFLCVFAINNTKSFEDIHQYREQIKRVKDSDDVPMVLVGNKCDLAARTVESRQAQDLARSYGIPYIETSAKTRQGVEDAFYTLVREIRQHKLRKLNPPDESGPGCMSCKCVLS
Assay [4] concerns Ras-related protein Rab-7a (dog), GTP binding. As to the kind of experiment: blockers of fluorescent GTP binding to Rab7 – biochemical, wildtype, multiplex bead flow cytometry, dose response (AID 1336; call rule not given here).
For assay [5], the target named is Ras-related C3 botulinum toxin substrate 1 (Homo sapiens) (UniProt P63000). As to the kind of experiment: inhibition of wildtype Rac1 nucleotide loading – biochemical, multiplex bead flow cytometry, dose response (AID 1340;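 active = dose curve with midpoint inside tested range, moderate steepness, plateau gap beyond fit error, low compound glow and bead-link interference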). The note with it: GST-Rac1 beads, Bodipy-FL-GTP binding; at 100 µM (top of the series) unless noted.
Assay [6] concerns the target GTPase HRas (Homo sapiens) (UniProt P01112). As to the kind of experiment: blockade of GTP loading onto mutant Ras – biochemical, activated mutant, multiplex bead flow cytometry, dose response (AID 1341;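 active = dose-response curve with midpoint inside the tested range, moderate steepness, significant amplitude and little compound fluorescence or bead-attachment interference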;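 also: GST-tagged constitutively activated Ras mutant immobilized on beads and multiplexed with other GTPases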).

Cell division control protein 42 homolog (Homo sapiens), sequence (P60953 whole entry, looked up): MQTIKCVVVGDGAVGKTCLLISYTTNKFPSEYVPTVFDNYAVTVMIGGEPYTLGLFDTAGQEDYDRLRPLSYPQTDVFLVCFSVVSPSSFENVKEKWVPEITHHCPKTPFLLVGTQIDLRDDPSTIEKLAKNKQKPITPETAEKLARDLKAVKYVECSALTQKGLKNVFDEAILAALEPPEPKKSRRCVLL

On to `COC(=O)c1cccc(NC(=O)c2nn(C)c(=O)c3ccccc23)c1`, for which the compound was classed as inactive in assay [1], in assay [4] and in assay [6]. In addition, in assay [2], the fluorescence, percent of control (lower = inhibition) worked out at 42.8%. The same compound came in with a GTP binding, percent of control in assay [3] of 155%. The same compound came in with a GTP binding signal, raw median fluorescence (lower = inhibition) (MCF (arbitrary fluorescence units)) in assay [5] of 179.

With `O=C(CN1CCN(c2ccc(O)cc2)CC1)Nc1cc(S(=O)(=O)N2CCCCC2)ccc1Cl`, the result in assay [1], in assay [4] and in assay [6] was inactive. Besides, the fluorescence, percent of control (lower = inhibition) in assay [2] was 35.8%. The compound also registered a GTP binding, percent of control in assay [3] of 87.7%. In assay [5], this compound yielded a GTP binding signal, raw median fluorescence (lower = inhibition) (MCF (arbitrary fluorescence units)) of 281.

`Cc1cccc(CNCc2sc(C(=O)O)cc2C)c1`: the outcome in assay [1], in assay [4] and in assay [6] was inactive. In assay [2], the fluorescence, percent of control (lower = inhibition) was 54.2%. Further, the GTP binding, percent of control in assay [3] was 77.2%. In assay [5], this compound came in with a GTP binding signal, raw median fluorescence (lower = inhibition) (MCF (arbitrary fluorescence units)) of 31.9.

On to `Nc1c(S(=O)(=O)c2ccccc2)c2nc3ccccc3nc2n1C1CC1`, for which the compound was classed as inactive in assay [1], in assay [4] and in assay [6]. Besides, the fluorescence, percent of control (lower = inhibition) in assay [2] stood at 33.3%. Besides, in assay [3], the GTP binding, percent of control turned out to be 80%. The GTP binding signal, raw median fluorescence (lower = inhibition) (MCF (arbitrary fluorescence units)) in assay [5] stood at 196.

`COc1cc(/C=C/c2ccc3cccc([N+](=O)[O-])c3n2)ccc1OCC(=O)O`: the compound was called inactive in assay [1], in assay [4] and in assay [6]. The fluorescence, percent of control (lower = inhibition) in assay [2] is 32.7%. Moreover, the GTP binding, percent of control in assay [3] amounted to 76.2%. The compound also displayed a GTP binding signal, raw median fluorescence (lower = inhibition) (MCF (arbitrary fluorescence units)) in assay [5] of 160.

In the case of `COc1cccc(CNCc2sc(C(=O)O)cc2C)c1OC`, the result in assay [1], in assay [4] and in assay [6] was inactive. Further, in assay [2], the fluorescence, percent of control (lower = inhibition) came out at 61.7%. This compound returned a GTP binding, percent of control in assay [3] of 80.7%. Also, in assay [5], the GTP binding signal, raw median fluorescence (lower = inhibition) (MCF (arbitrary fluorescence units)) amounted to 35.

Consider `Cc1cc(N/N=C/c2ccc(O)cc2O)nc(-n2nc(C)cc2C)n1`, for which the outcome in assay [1], in assay [4] and in assay [6] was inactive. The fluorescence, percent of control (lower = inhibition) in assay [2] turned out to be 41%. The compound further had a GTP binding, percent of control in assay [3] of 53.3%. The same compound gave a GTP binding signal, raw median fluorescence (lower = inhibition) (MCF (arbitrary fluorescence units)) in assay [5] of 141.

On to `O=C(O)c1cccnc1SCc1ccccc1Cl`, for which the call in assay [1], in assay [4] and in assay [6] was inactive. In assay [2], the fluorescence, percent of control (lower = inhibition) was determined as 103%. This compound came in with a GTP binding, percent of control in assay [3] of 119%. The compound further yielded a GTP binding signal, raw median fluorescence (lower = inhibition) (MCF (arbitrary fluorescence units)) in assay [5] of 88.1.

In the case of `Cc1cccc(/C=N/N(CCO)C2=NS(=O)(=O)c3ccccc32)c1`, the compound was classed as inactive in assay [1], in assay [4] and in assay [6]. Also, the fluorescence, percent of control (lower = inhibition) in assay [2] is 28.3%. In addition, the GTP binding, percent of control in assay [3] worked out at 67.6%. The GTP binding signal, raw median fluorescence (lower = inhibition) (MCF (arbitrary fluorescence units)) in assay [5] was determined as 139.

As to `O=C(COn1nnc2ccc(Cl)cc21)NCc1ccccc1`, the call in assay [1], in assay [4] and in assay [6] was inactive. Besides, the fluorescence, percent of control (lower = inhibition) in assay [2] turned out to be 89.6%. This compound also registered a GTP binding, percent of control in assay [3] of 154%. The compound also returned a GTP binding signal, raw median fluorescence (lower = inhibition) (MCF (arbitrary fluorescence units)) in assay [5] of 183.

For `CC(=O)Nc1ccc(N=Cc2c(O)c(C(=O)Nc3ccccc3)cc3ccccc23)cc1`, the result in assay [1], in assay [4] and in assay [6] was inactive. Besides, the fluorescence, percent of control (lower = inhibition) in assay [2] is 85.4%. For the same compound, the GTP binding, percent of control in assay [3] amounted to 123%. Also, the GTP binding signal, raw median fluorescence (lower = inhibition) (MCF (arbitrary fluorescence units)) in assay [5] turned out to be 341.

`Cc1no[n+]([O-])c1COc1cccc(/C=C2\N=C(c3ccccc3)OC2=O)c1`: the call in assay [1], in assay [4] and in assay [6] was inactive. For the same compound, the fluorescence, percent of control (lower = inhibition) in assay [2] is 46.6%. The GTP binding, percent of control in assay [3] was found to be 60.8%. The compound further had a GTP binding signal, raw median fluorescence (lower = inhibition) (MCF (arbitrary fluorescence units)) in assay [5] of 184.

Regarding `COc1cccc(Nc2c(F)c(F)c(F)c(F)c2C(=O)O)c1`, the outcome in assay [1], in assay [4] and in assay [6] was inactive. Besides, the fluorescence, percent of control (lower = inhibition) in assay [2] came to 53.4%. Besides, the GTP binding, percent of control in assay [3] was 60.7%. For the same compound, the GTP binding signal, raw median fluorescence (lower = inhibition) (MCF (arbitrary fluorescence units)) in assay [5] was determined as 0.

As for `O=C(C#Cc1ccccc1F)c1ccc([N+](=O)[O-])cc1`, the call in assay [1], in assay [4] and in assay [6] was inactive. For the same compound, the fluorescence, percent of control (lower = inhibition) in assay [2] amounted to 49.8%. Moreover, the GTP binding, percent of control in assay [3] is 179%. For the same compound, the GTP binding signal, raw median fluorescence (lower = inhibition) (MCF (arbitrary fluorescence units)) in assay [5] was found to be 104.

As to `O=c1c2ccc([N+](=O)[O-])cc2ncn1CCOc1ccccc1`, the call in assay [1], in assay [4] and in assay [6] was inactive. Also, the fluorescence, percent of control (lower = inhibition) in assay [2] was determined as 48.1%. Besides, in assay [3], the GTP binding, percent of control amounted to 95.3%. The same compound returned a GTP binding signal, raw median fluorescence (lower = inhibition) (MCF (arbitrary fluorescence units)) in assay [5] of 188.
